From PubChem
E coli growth-1: reduces bacterial viability in AddAB counter-screen. E. coli V3065 growth, OD600 absorbance, 18 h. inhibition, % at 11.9 µM. 330,000 tested, 0.27% active;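 active = inhibition above the campaign's mean inhibition across all tested compounds plus 3 SD, cut at about 9.9% in these data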;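 also: uninfected addAB+ strain grown without phage in ampicillin broth; 0% = DMSO wells and 100% = ciprofloxacin 0.95 µg/ml wells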
phage Ecoli inh: E. coli growth loss with phage present; growth absorbance; inhibition, % at 11.9 µM; 360,000 tested, 0.26% active; AID 651602; in the data active = inhibition above about 11%
E coli growth-2: inhibitors of Escherichia coli growth | OD600, 23 h; stronger effect = lower value | OD600 absorbance (concentration not given with the values) | 330,000 tested, 0.21% active;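 active = OD600 absorbance below the run mean of sample wells minus 3.6 SD, in any replicate, cut at about 0.56 in these data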
Tat export inh: E. coli Tat transport inhibition; E. coli MC4100 TorA-mCherry Tat export, fluorescence; AID 488895; inhibition, % at 10 µM; 340,000 tested, 0.036% active;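 active = mean replicate inhibition at least 50% and at least half of replicates individually reaching 50%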;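 also: exported cargo escapes ClpAP degradation while cytoplasmic cargo is degraded and loses fluorescence; 0% = median of neutral control wells and 100% = median of NaSCN control wells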
AddAB inh: less growth of phage-infected E. coli with AddAB; inhibition, % at 11.9 µM; E. coli expressing H. pylori AddAB, absorbance growth; 330,000 tested, 0.29% active; AID 435030; in the data active = inhibition above about 12%;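 also: 0% = vehicle wells of infected cells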
AddAB confirm: confirmation screen: growth loss of phage-infected E. coli expressing H. pylori AddAB | shares compounds with AddAB inh | E. coli V3065 expressing H. pylori AddAB, T4 phage, OD; T4 phage with gene 2 nonsense mutations | inhibition, % at 11.9 µM | 880 tested, 64% active;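 active = mean inhibition above a set limit taken from the earlier primary screen, cut at about 13% in these data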;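 also: higher means less bacterial growth since AddAB block lets phage replicate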
RecBCD counter: counter-screen: growth loss of RecBCD+ E. coli with mutant T4 phage; shares compounds with AddAB inh; E. coli V66 + mutant T4 phage, OD growth; inhibition, % at 11.9 µM; 880 tested, 73% active;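 active = mean inhibition above the mean of solvent-only control wells plus 3 SD, cut at about 4% in these data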;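 also: optical density read after an 18 h incubation at 37 °C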
bact viab count: counter-screen: bacterial growth inhibition. AID 488956. inhibition, % at 11.9 µM. 880 tested, 35% active. bacterial viability, absorbance (AddAB counterscreen). shares compounds with AddAB inh; in the data active = inhibition above about 25%
RecBCD conf: growth loss of phage-infected V66 E. coli, RecBCD confirmation screen; inhibition, % at 11.9 µM; shares compounds with phage Ecoli inh; 890 tested, 45% active; E. coli V66 + T4 2- phage, growth OD;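 active = mean inhibition over triplicates exceeding the hit threshold derived in the original primary screen, cut at about 11% in these data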
Ecoli viability: counter-screen for RecBCD inhibitors: inhibitors of bacterial viability; shares compounds with phage Ecoli inh; E. coli viability, absorbance (OD) growth; inhibition, % at 11.9 µM; 890 tested, 29% active; AID 651983; in the data active = inhibition above about 20%;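 also: E. coli strain V66 grown with compound alone and no phage infection; 0% = bacteria with DMSO vehicle only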
AddAB phage OD: growth loss of phage-infected AddAB E. coli, RecBCD counter-screen; shares compounds with phage Ecoli inh; E. coli expressing H. pylori AddAB + T4 phage, OD growth; gene 2 mutant T4, recBCD-deleted host; inhibition, % at 11.9 µM; 890 tested, 45% active; AID 651984;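 active = mean inhibition above the solvent-only control wells' mean plus 3 SD, cut at about 22% in these data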;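 also: higher means less bacterial growth from phage killing when AddAB is blocked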
Starred values were filed as active, the others as inactive; x = no result shown. Hits are enriched below; roughly 0.5% of the tested compounds scored in any of these assays.

SMILES | E coli growth-1 | phage Ecoli inh | E coli growth-2 | Tat export inh | AddAB inh | AddAB confirm | RecBCD counter | bact viab count | RecBCD conf | Ecoli viability | AddAB phage OD
COCCNc1nnc(Cc2ccc(OC)c(OC)c2)c(=O)[nH]1 | 0 | 0 | 0.63 | 3 | -2 | x | x | x | x | x | x
Cc1cc(Cl)ccc1OCCCC(=O)NNC(=O)c1ccccc1O | 8 | 10 | 0.71 | 2 | 17* | 8 | 8.7* | 8 | x | x | x
CCOC(=O)CN1C(=O)NC(c2ccccc2)C(C(C)=O)C1C (stereo not drawn) | x | x | 0.7 | x | x | x | x | x | x | x | x
O=C1C=C(c2cc(F)ccc2F)CC(c2ccc(F)cc2)C1 (stereo not drawn) | x | x | 0.7 | x | x | x | x | x | x | x | x
Cc1nc2ccccc2n1/N=C/c1ccc([N+](=O)[O-])o1 | 98* | 12* | x | -7 | 100* | 103* | 25* | 103* | 10 | 13 | 100*
O=C(c1ccc([N+](=O)[O-])o1)N1CCc2ccccc21 | 94* | 21* | 0.46* | 6 | 97* | 102* | 20* | 84* | 10 | 13 | 98*
CO[C@@]1(NC(=O)C2SC(=C(C(N)=O)C(=O)O)S2)C(=O)N2C(C(=O)O)=C(CSc3nnnn3C)CS[C@@H]21 (stereo partly drawn) | 97* | 100* | x | -79 | 97* | 101* | 101* | 101* | 103* | 105* | 103*
CC(C)CNC(=S)NC(=O)c1csc([N+](=O)[O-])c1 | -1 | 1 | 0.57 | -15 | 4 | x | x | x | x | x | x
O=C(Oc1c(Cl)cc(Cl)c2cccnc12)c1cccs1 | 43* | 42* | 0.14* | 7 | 40* | 51* | 53* | 56* | 44* | 53* | 41*
Cc1sc2cc3c(c(C(=O)c4ccccc4)[n+]2c1C)-c1cccc2cccc-3c12 | 0 | 3 | 0.56 | x | 6 | x | x | x | x | x | x
COc1cnc(-c2ccccn2)nc1Sc1ccccc1 | 0 | 4 | 0.69 | -3 | 14* | 3 | 2 | -2 | x | x | x
CC1(c2ccccc2)CC(C)(C)N2C(=O)C(=C3SC(=S)NC3=O)c3cccc1c32 (stereo not drawn) | x | x | 0.69 | x | x | x | x | x | x | x | x
O=C1CCC=CCC(CC(=O)N(CCO)Cc2ccccc2)C(=O)NC(Cc2ccccc2)CO1 (stereo not drawn) | x | x | 0.65 | x | x | x | x | x | x | x | x
Cc1c(-n2cc(C(=O)O)c(=O)c3cc(F)c(N4CCCC4)c(F)c32)c(=O)n(-c2ccccc2)n1C | 2 | 3 | 0.69 | -15 | 1 | x | x | x | x | x | x
CN1CCN(C(c2ccc(Br)cc2)c2cc(Cl)c3cccnc3c2O)CC1 (stereo not drawn) | 23* | 13* | x | -8 | 22* | 11 | 11* | 5 | 2 | 4 | 3
Cc1nc2ccc(C(=O)N/N=C/c3cc([N+](=O)[O-])ccc3O)cc2[nH]1 | 17* | 17* | x | -2 | 19* | 8 | 14* | 12 | 4 | 9 | 12
Cc1cc(C)c(C)c(S(=O)(=O)N2CCC(C(=O)NNC(=O)c3ccccc3O)CC2)c1C | 9 | 12* | 0.65 | -6 | 15* | 11 | 8.1* | 6 | 1 | 1 | 0
O=C1CCC(=O)N(O)CCCCCNC(=O)CCC(=O)N(O)CCCCNC(=O)CCC(=O)N(O)CCCCCN1 | 28* | 22* | 0.67 | -5 | 31* | 26* | 23* | 13 | 16* | 20* | 21
CC(=O)[C@@]1(O)CCC2C3CC(C)C4=CC(=O)CC[C@]4(C)C3CC[C@@]21C (stereo partly drawn) | x | x | 0.67 | x | x | x | x | x | x | x | x
CC(NC(=O)NC1CCCCC1)C(c1cccs1)N1CCN(C)CC1 (stereo not drawn) | 8 | 1 | 0.73 | -13 | 85* | 1 | 0 | -4 | x | x | x
CO[C@@]1(NC(=O)CSCC#N)C(=O)N2C(C(=O)O)=C(CSc3nnnn3C)CSC21 (stereo partly drawn) | x | x | 0.6 | x | x | x | x | x | x | x | x
COc1cccc(/C=N/Nc2ncnc(Cl)c2N)c1O | 15* | 30* | x | 6 | 12* | 21* | 29* | 18 | 27* | 30* | 23*
COc1ccc(C=Cc2onc(C)c2S(=O)(=O)N2CCC(C(=O)NCCC(C)C)CC2)cc1 | x | x | 0.68 | x | x | x | x | x | x | x | x
O=C(N/N=C/c1ccc([N+](=O)[O-])o1)c1ccc(O)cc1 | 97* | 23* | x | -29 | 98* | 96* | 24* | 78* | 17* | 21* | 98*
C/C(=N\OCc1nc2ccccc2c(=O)n1/N=C/c1cc(C)cc([N+](=O)[O-])c1O)c1ccccc1 | 9 | 9 | x | -1 | 8 | x | x | x | x | x | x
COc1ccccc1NC(=O)NNC(=O)c1cc2ccccc2cc1O | 12* | 12* | 0.62 | 18 | 15* | 14* | 14* | 14 | 8 | 9 | 14
C/C(N=Nc1nc2ccccc2s1)=N\Nc1ccccc1O | 11* | 33* | x | -6 | 15* | 32* | 34* | 31* | 24* | 27* | 39*
Cc1ccc(S(=O)(=O)NN=Cc2ccc(C)o2)cc1 | x | x | 0.69 | x | x | x | x | x | x | x | x
Cc1onc(-c2c(Cl)cccc2Cl)c1C(=O)N/N=C(\N)COc1ccc(Cl)cc1 | 16* | 18* | x | 6 | 14* | 17* | 19* | 18 | 8 | 10 | 32*
